The values that follow come from PubChem BioAssay (NCATS).

Starred links: 1 amine or outer side, 2 acyl side, 3 side chain; linkers in the order of their positions; H or OH if unused. Positions of bridges follow the written chain, without caps; N, C: chain ends. Non-standard residues stand in square brackets, D forms with d. Residues, ends and D or L forms follow the SMILES beside them. Chains are numbered I, II in the order given. *: point of attachment. Actinocin(9to1) = Cc1c2oc3c(C)ccc(C(=O)[*:1])c3nc-2c(C(=O)[*:2])c(N)c1=O; NMeV = CN[CH](C(=O)O)C(C)C; Cbz = O=C(OCc1ccccc1)*; Sar = CNCC(=O)O

This assay is described as follows: qHTS drug screen for cell cycle checkpoint inhibitors in PARPi-resistant BRCA-mutant ovarian cancer cell lines. (AID 1963452). As to conditions: PEO1/OlaR viability, CellTiter-Glo luminescence, 96 h; measured here: PEO1 parental Z-AUC; stronger effect = lower value. The gist of the method:
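PEO1, PEO4 and PEO1/OlaR ovarian cancer cells, 600 per well, exposed 96 h at 37C to a dilution series. Viability read by CellTiter-Glo luminescence, normalized to DMSO and empty wells; activity summarized as Z-AUC.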
On to `O=C(CCCCCCC(=O)Nc1cccnc1)NO`, for which the Z-AUC turned out to be 0.211.
Consider `CC(N[C@H]1CCCC[C@H]1NC(=O)c1ccc(Cl)cc1)c1cccc2ccccc12` (some centres not stated), for which the Z-AUC was found to be 0.0458.
For the compound `Oc1ccc(-c2ccc(-c3cc(Nc4cccc(CNC5CC5)c4)n[nH]3)cc2)c(O)c1`, the Z-AUC came to 0.119.
To `CC(C)C[C@@H](C=O)NC(=O)[C@H](CC(C)C)NC(=O)[C@H](CC(C)C)NC(=O)OCc1ccccc1` (Cbz-Leu-Leu-Leu-aldehyde) belongs -0.937; to `Oc1ccc([C@@H]2Oc3ccc(O)cc3[C@@H]3CCC[C@@H]32)cc1`, -0.25; to `Nc1nc(=O)n([C@H]2C[C@H](O)[C@@H](CO)O2)cc1F`, -1.19.
With `Cc1c2oc3c(C)ccc(C(=O)NC4C(=O)NC(C(C)C)C(=O)N5CCCC5C(=O)N(C)CC(=O)N(C)C(C(C)C)C(=O)OC4C)c3nc-2c(C(=O)NC2C(=O)NC(C(C)C)C(=O)N3CCCC3C(=O)N(C)CC(=O)N(C)C(C(C)C)C(=O)OC2C)c(N)c1=O` (configuration not stated) (I: TVP[Sar][NMeV] / II: TVP[Sar][NMeV]; ester I:1-I:C, II:1-II:C; linker I:N-II:N via Actinocin(9to1); configuration not given here), the Z-AUC is -0.674.
To `C#Cc1cccc(Nc2ncnc3cc(OCCOC)c(OCCO)cc23)c1` belongs 0.383; to `CC(C)Oc1ccc(C(=O)N[C@H](CNC(=O)CN(C)C)Cc2ccc(-c3cn4cccc([C@H](C)O)c4n3)cc2)cc1Cl`, -0.733; to `CCCCCCCCc1ccc(CCC(N)(CO)CO)cc1`, -0.111.
To `O=C(O)CCCCCC(=O)NN=C1CCCC1` belongs 1.02; to `Cc1cnc(NC(=O)Nc2cc(Br)c(C)cc2OC[C@@H]2CNCCO2)cn1`, -0.193.
